A short description of experiment [1]: qHTS RealTime-Glo MT Cell Viability Assay in HEK293 cells - 0 hour (AID 1224880). Further: top concentration of the series differs between compounds; nearly all actives have a fitted effect of over 45% in size. In a few lines: (§1)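 Luminescence, which tracks viable cell number through reduction of the prosubstrate to a NanoLuc substrate, was read over continuous 37 C culture. Cells (600/well) were premixed with reagent and rested 5 h before 23 nL of compound in DMSO was pinned.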
(In general: qHTS replaces the single test concentration by a dilution series.)

Experiment [2] can be described thus: A CellTox Green Cytotoxicity Assay to monitor cytotoxicity in HEK293 cells - 32 hour (AID 1224881). Further: nearly all actives have a fitted effect of over 40% in size. In a few lines: (§2)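 Fluorescence from a DNA-binding dye excluded by viable cells was measured repeatedly in the same HEK293 wells (600 cells/well) during continuous compound exposure at 37 C. Each assay gives one read point: 0, 8, 16, 24, 32 or 40 h.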
Experiment [3] can be described thus: A CellTox Green Cytotoxicity Assay to monitor cytotoxicity in HepG2 cells - 32 hour (AID 1224883). Further: nearly all actives have a fitted effect of over 50% in size. Further: potency means the concentration at half of the fitted maximal effect. The procedure, abridged:
(§3)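 Real-time cytotoxicity: fluorescence of a cell-impermeant cyanine dye binding DNA of dead HepG2 cells, measured repeatedly (0–40 h) during compound exposure at 37 C. Cells seeded 600/well with reagent, dosed after 5 h.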

Experiment [4] in a line: A CellTox Green Cytotoxicity Assay to monitor cytotoxicity in HEK293 cells - 8 hour (AID 1224884). Further: nearly all actives have a fitted effect of over 35% in size. Further: potency means the concentration at half of the fitted maximal effect. The procedure, abridged:
as §2

The nature of experiment [5]: qHTS RealTime-Glo MT Cell Viability Assay in HepG2 cells - 16 hour (AID 1224885). Further: nearly all actives have a fitted effect of over 50% in size. In a few lines: (§4)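 qHTS, HepG2, 600 cells/well, RealTime-Glo (NanoLuc + prosubstrate) added with cells; 5 h preincubation; DMSO compound addition; 37 C; luminescence at 0/8/16/24/32/40 h.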
Experiment [6] is described as follows: A CellTox Green Cytotoxicity Assay to monitor cytotoxicity in HEK293 cells - 16 hour (AID 1224888). Further: nearly all actives have a fitted effect of over 35% in size. Further: potency means the concentration at half of the fitted maximal effect. In a few lines: as §2
Experiment [7] in a line: qHTS RealTime-Glo MT Cell Viability Assay in HepG2 cells - 0 hour (AID 1224889). Further: nearly all actives have a fitted effect of over 50% in size. The procedure, abridged:
as §4

A short description of experiment [8]: A CellTox Green Cytotoxicity Assay to monitor cytotoxicity in HepG2 cells - 8 hour (AID 1224890). Further: nearly all actives have a fitted effect of over 45% in size. Further: potency means the concentration at half of the fitted maximal effect. In a few lines: as §3
The nature of experiment [9]: qHTS assay to identify small molecule antagonists of the estrogen receptor alpha (ER-alpha) signaling pathway using the BG1 cell line in the presence of 0.1 nM 17-beta-estradiol - cell viability counter screen (AID 1259241). Further: nearly all actives have a fitted effect of over 40% in size. The procedure, abridged:
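Cells were plated and left 24 hr, compounds in DMSO were pinned in, 17beta-estradiol was added to 0.1 nM final, and after 22 hr CellTiter-Fluor reagent was added for 30 min before fluorescence was read.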

The nature of experiment [10]: qHTS assay to identify small molecule antagonists of the androgen receptor (AR) signaling pathway using the MDA cell line in the presence of 0.5 nM R1881 - cell viability counter screen (AID 1259242). Further: nearly all actives have a fitted effect of over 45% in size. The procedure, abridged:
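Live-cell protease activity was measured by CellTiter-Fluor fluorescence after 30 min. Before that, MDA-kb2 MMTV-luciferase cells had 16 hr at 37C without CO2, exposed to test compounds and 0.5 nM R1881 final.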

Experiment [11] concerns the target Estrogen receptor (Homo sapiens) (UniProt P03372). Nature of the experiment: qHTS assay to identify small molecule antagonists of the estrogen receptor alpha (ER-alpha) signaling pathway using the BG1 cell line in the presence of 0.1 nM 17-beta-estradiol (AID 1259244). Further: nearly all actives have a fitted effect of over 50% in size. In a few lines: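 Luciferase luminescence (ONE-Glo, 30 min at room temperature) was read after 22 hr at 37C exposure to compounds plus 17beta-estradiol at 0.1 nM final. Cells were VM7Luc4E2 with endogenous ER-alpha and an ERE-driven luciferase, pre-cultured 5 days in hormone-depleted medium.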

Experiment [12] is described as follows: qHTS assay to identify small molecule HDAC inhibitors (AID 1259364). Further: nearly all actives have a fitted effect of over 45% in size. Further: potency means the concentration at half of the fitted maximal effect. On activity change, negative = inhibition: top concentration of the series differs between compounds. The procedure, abridged: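 Luminescence read after 30 min room-temperature HDAC-Glo incubation measures cellular class I/II HDAC activity. Compounds were applied for 2 hr at 37 C to HCT-116 wild-type cells seeded the day before.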
Experiment [13] is described as follows: qHTS assay to identify small molecule HDAC inhibitors - cell viability counter screen (AID 1259365). The procedure, abridged: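 Counter screen in wild-type HCT-116 cells: compounds dissolved in DMSO are pin-transferred onto overnight-plated cells and left 2hr at 37C. ATP-based CellTiter-Glo luminescence then measures viable cells.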
Experiment [14] in a line: qHTS assay to identify small molecule agonists of the sonic hedgehog signaling (Shh) pathway - cell viability counter screen (AID 1259366). Further: nearly all actives have a fitted effect of over 50% in size. In a few lines: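 Cells are plated at 2,000 per well and left 4hr at 37C, 5% CO2 before compound addition. After 23hr of treatment, CellTiter-Fluor reagent is added for 1hr at 37C and fluorescence is measured.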
Experiment [15] can be described thus: qHTS RealTime-Glo MT Cell Viability Assay in HEK293 cells - 8 hour (AID 1224887). The procedure, abridged: as §1
Experiment [16] deals with Androgen receptor (Homo sapiens) (UniProt P10275). Nature of the experiment: qHTS assay to identify small molecule antagonists of the androgen receptor (AR) signaling pathway using the MDA cell line in the presence of 0.5 nM R1881 (AID 1259243). Further: nearly all actives have a fitted effect of over 50% in size. In a few lines: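 Luminescent reporter readout (ONE-Glo, 30 min, room temperature) after 16 hr co-treatment of MDA-kb2 cells with test compounds and 0.5 nM R1881 final, at 37C without CO2. The MMTV-driven luciferase responds to both AR and GR.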
Sequence of Androgen receptor (Homo sapiens) (P10275 whole entry, looked up): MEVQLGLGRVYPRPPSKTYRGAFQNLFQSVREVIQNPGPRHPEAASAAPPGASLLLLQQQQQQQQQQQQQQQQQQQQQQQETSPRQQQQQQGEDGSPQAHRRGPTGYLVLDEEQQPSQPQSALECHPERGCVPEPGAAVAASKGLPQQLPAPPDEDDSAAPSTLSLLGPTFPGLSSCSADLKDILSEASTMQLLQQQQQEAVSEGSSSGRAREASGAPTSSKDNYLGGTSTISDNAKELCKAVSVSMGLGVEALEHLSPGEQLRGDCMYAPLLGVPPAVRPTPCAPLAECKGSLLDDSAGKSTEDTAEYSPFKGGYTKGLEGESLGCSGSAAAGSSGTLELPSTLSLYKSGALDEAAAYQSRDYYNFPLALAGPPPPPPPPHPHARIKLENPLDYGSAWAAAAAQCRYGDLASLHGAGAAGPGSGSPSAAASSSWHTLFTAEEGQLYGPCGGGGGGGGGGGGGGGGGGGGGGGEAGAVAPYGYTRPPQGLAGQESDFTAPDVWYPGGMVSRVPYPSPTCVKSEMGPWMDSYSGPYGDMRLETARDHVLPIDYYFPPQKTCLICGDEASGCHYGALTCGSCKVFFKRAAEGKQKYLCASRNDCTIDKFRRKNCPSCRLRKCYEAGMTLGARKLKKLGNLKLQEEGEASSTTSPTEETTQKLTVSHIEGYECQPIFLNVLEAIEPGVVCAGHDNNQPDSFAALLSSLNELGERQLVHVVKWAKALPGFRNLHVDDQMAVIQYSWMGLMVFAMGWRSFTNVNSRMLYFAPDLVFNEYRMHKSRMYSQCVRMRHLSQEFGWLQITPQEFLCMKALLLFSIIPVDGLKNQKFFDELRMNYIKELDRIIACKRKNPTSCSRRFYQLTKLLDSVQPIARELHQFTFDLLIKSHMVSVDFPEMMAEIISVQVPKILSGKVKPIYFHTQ

A short description of experiment [17]: qHTS assay to identify small molecule phospholipidosis (PLD) inducers (AID 1259344; active means well fitted curve in the direction sought with a large enough effect; an effect the other way counts as inactive or inconclusive). The procedure, abridged:
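After 4 h attachment on collagen I, HepG2 cells were dosed with compound alongside LipidTOX Red, kept 24 h at 37 C, fixed, and imaged for lamellar phospholipid pits.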

Experiment [18] is described as follows: qHTS assay to identify small molecule antagonists of the sonic hedgehog signaling (Shh) pathway - cell viability counter screen (AID 1259367). Further: nearly all actives have a fitted effect of over 55% in size. The procedure, abridged:
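Conditioned medium drove Shh signaling in 3T3 Gli1-Luc cells exposed to compounds at 37C and 5% CO2. Viability was determined from CellTiter-Fluor fluorescence, with reagent incubated 1 hr after 23 hr of treatment.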

Experiment [19] is described as follows: A CellTox Green Cytotoxicity Assay to monitor cytotoxicity in HepG2 cells - 0 hour (AID 1224882). Further: nearly all actives have a fitted effect of over 35% in size. The procedure, abridged:
as §3

Experiment [20] in a line: qHTS RealTime-Glo MT Cell Viability Assay in HEK293 cells - 24 hour (AID 1224886). Further: nearly all actives have a fitted effect of over 50% in size. Further: potency means the concentration at half of the fitted maximal effect. On activity change, negative = cytotoxicity: top concentration of the series differs between compounds. The procedure, abridged: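 Assay medium contained NanoLuc luciferase plus cell-permeant prosubstrate, added with HEK293 cells at 600 cells/well. After 5 h at 37 C/5% CO2 compounds were added; plates stayed at 37 C for 40 h with serial luminescence reads.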

Consider eleven compounds from PubChem BioAssay (Tox21).

Values without a mark were called inactive. Inconclusive results are not listed. Active and inactive are the calls of the source. Unless noted, the call rests on the fitted dose curve; in most records, active means well fitted curve in the direction sought with a large enough effect in the repeat runs; inconclusive means weak or mixed curves; inactive means no such curve, though single readings can be large; an effect the other way counts as inactive or inconclusive.
On the % scale 0 is the no-effect control and ±100 the full control effect.

Sequence of Estrogen receptor (Homo sapiens) (P03372 whole entry, looked up): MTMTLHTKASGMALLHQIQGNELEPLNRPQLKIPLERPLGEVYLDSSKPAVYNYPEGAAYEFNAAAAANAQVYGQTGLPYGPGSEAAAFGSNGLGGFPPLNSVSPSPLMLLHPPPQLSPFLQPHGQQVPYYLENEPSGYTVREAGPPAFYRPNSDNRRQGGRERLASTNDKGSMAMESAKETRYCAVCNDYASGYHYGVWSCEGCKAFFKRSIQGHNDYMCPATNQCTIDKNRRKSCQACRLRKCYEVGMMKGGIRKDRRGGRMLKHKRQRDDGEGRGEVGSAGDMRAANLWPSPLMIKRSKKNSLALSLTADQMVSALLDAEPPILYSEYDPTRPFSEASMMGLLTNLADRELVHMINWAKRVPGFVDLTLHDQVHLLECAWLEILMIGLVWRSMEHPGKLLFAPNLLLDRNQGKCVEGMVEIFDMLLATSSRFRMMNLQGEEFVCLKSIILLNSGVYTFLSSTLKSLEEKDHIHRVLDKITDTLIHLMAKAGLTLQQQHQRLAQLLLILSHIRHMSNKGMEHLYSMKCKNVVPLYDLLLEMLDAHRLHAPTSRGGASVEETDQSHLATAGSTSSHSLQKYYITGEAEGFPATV

Consider `CCCCCCCCCCCCCCN(C)C`, for which the activity change, negative = cytotoxicity in experiment [1] is 0% [at 15.8 µM]; in experiment [7] it was -19.6% [at 15.8 µM]; in [9] it was 0.479% [at 19 µM]; in experiment [13], 3.73% [at 19 µM]. The cytotoxicity increase in experiment [2] is -32.2% [at 15.8 µM]; in [3], -7.28% [at 15.8 µM]; in [4] it was -28% [at 15.8 µM]; in experiment [8], -1.47% [at 15.8 µM]. In experiment [5], the activity change, negative = cytotoxic was -0.238% [at 15.8 µM]. The activity change in experiment [6] is -30.9% [at 15.8 µM, hits give high values]. Also, the viability change, negative = cytotoxic in experiment [10] is -2.29% [at 19 µM]; in experiment [14] it was -0.743% [at 19 µM]. Moreover, the activity change, negative = inhibition in [11] was 15.5% [at 19 µM]; in experiment [12] it was 1.53% [at 19 µM].

Take `O=C(O)CCC(=O)c1ccc(-c2ccccc2)cc1`: the Potency entry in experiment [1], in [2], in [4], in experiment [5], in experiment [15] and in experiment [6] was “inactive” in each case. In addition, the Potency result in experiment [7], in [8], in experiment [9], in experiment [10], in experiment [16] and in experiment [17] was “inactive” each time. Further, the Potency entry in experiment [13], in [14] and in experiment [18] was “inactive” each time.

Take `COc1ccc(C)cc1`: the Potency result in [1], in experiment [2], in experiment [3], in experiment [4], in [5] and in experiment [15] was “inactive” throughout. Also, the Potency entry in experiment [6], in [7], in experiment [8], in experiment [9], in [10] and in [12] was “inactive” in each case. The Potency entry in experiment [13], in experiment [14] and in experiment [18] was “inactive” each time.

Turning to `COc1ccc(-c2cc(C(F)F)nn2-c2ccc(S(N)(=O)=O)cc2)cc1F`, the Potency result in experiment [1], in [2], in experiment [3], in [4], in [5] and in experiment [15] was “inactive” throughout. The Potency entry in experiment [6], in experiment [7], in experiment [8], in experiment [9], in experiment [10] and in experiment [11] was “inactive” in each case. The Potency result in experiment [17], in experiment [12], in experiment [13], in experiment [14] and in experiment [18] was “inactive” in each case.

Turning to `C/C(C=O)=C\c1ccccc1`, the Potency result in experiment [1], in experiment [19], in [3], in experiment [4], in [5] and in [20] was “inactive” in each case. In addition, the Potency result in [15], in experiment [6], in experiment [7], in experiment [8], in experiment [9] and in [10] was “inactive” in each case. Further, the Potency result in experiment [11], in [13] and in [14] was “inactive” each time.

For the compound `CSSc1ccoc1C`, the Potency entry in [1], in [2], in [3], in experiment [4], in [5] and in experiment [15] was “inactive” throughout. Moreover, the Potency entry in experiment [6], in experiment [7], in [8], in experiment [9], in experiment [10] and in experiment [12] was “inactive” throughout. For the same compound, the Potency entry in experiment [13], in experiment [14] and in [18] was “inactive” throughout.

`CC[C@H]1OC(=O)[C@H](C)[C@@H](O[C@H]2C[C@@](C)(OC)[C@@H](O)[C@H](C)O2)[C@H](C)[C@@H](O[C@@H]2O[C@H](C)C[C@H](N(C)C)[C@H]2O)[C@](C)(O)C[C@@H](C)C(=O)[C@H](C)[C@@H](O)[C@]1(C)O`: the Potency result in experiment [1], in experiment [2], in [3], in experiment [4], in experiment [5] and in experiment [20] was “inactive” in each case. Moreover, the Potency result in experiment [6], in experiment [7], in experiment [8], in experiment [10], in experiment [17] and in experiment [13] was “inactive” each time. The Potency result in [18] was “inactive”.

As to `CCCCCCCCCCCCCC(=O)OCC(O)CO` (centres undefined), the Potency result in experiment [1], in [19], in [3], in experiment [4], in [5] and in experiment [20] was “inactive” each time. For the same compound, the Potency entry in experiment [7], in experiment [8], in experiment [9], in [10], in experiment [16] and in experiment [13] was “inactive” in each case. In addition, the Potency entry in [14] and in experiment [18] was “inactive” in each case.

In the case of `O=C1c2ccccc2C(=O)c2c(O)ccc(O)c21`, the Potency entry in [1], in [19], in experiment [5], in experiment [20], in experiment [15] and in experiment [7] was “inactive” each time. In addition, the Potency result in experiment [10], in experiment [12], in [13] and in [14] was “inactive” each time. The Potency is 24.5 µM (active) in experiment [3], 27.5 µM (active) in [4], 30.9 µM (active) in experiment [6] and 21.9 µM (active) in [8].

`CCCCCCCC(=O)Oc1c(Br)cc(C#N)cc1Br`: the Potency entry in [1], in experiment [19], in experiment [3], in [4], in [5] and in [6] was “inactive” throughout. In addition, the Potency entry in experiment [7], in [8], in experiment [9], in experiment [10], in [12] and in experiment [13] was “inactive” each time. Besides, the Potency entry in [14] and in experiment [18] was “inactive” throughout. The Potency in experiment [20] was 38.8 µM (active).

Consider `c1ccc(CCCc2ccncc2)cc1`, for which the Potency result in [1], in [19], in [4], in experiment [5], in [15] and in experiment [7] was “inactive” in each case. Also, the Potency entry in experiment [9], in experiment [10], in [13], in experiment [14] and in experiment [18] was “inactive” throughout. Besides, in [12], the Potency is 27.3 µM (active).
